Source: PubChem BioAssay (NCI)
About 79,000 compounds went through this panel and 15% of them were active in at least one assay; those are over-represented in the sample as a whole. Active and inactive are the calls of the source. Rule as the data show it: active = growth inhibition above about 70%; inactive = the rest.

Tests used:
[1] = NCI Yeast Anticancer Drug Screen. Data for the rad50 strain (AID 155);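 also: 0% = growth of vehicle-only cultures of the same strain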; details: S. cerevisiae rad50 strain growth inhibition; at 50.0 µM; hits give high values
In short: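 Yeast carrying a defined DNA repair defect were exposed to test compounds, and growth was compared with vehicle-treated controls to give percent inhibition.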

[2] = NCI Yeast Anticancer Drug Screen. Data for the mec2-1 strain (AID 157); details: S. cerevisiae mec2-1 strain, at 50.0 µM, hits give high values
In short: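 Mutant yeast (mec2-1) grown with compound; growth inhibition relative to vehicle control reported.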

[3] = NCI Yeast Anticancer Drug Screen. Data for the sgs1 mgt1 strain (AID 161);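 also: 0% = growth of cultures given vehicle only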; details: S. cerevisiae sgs1 mgt1 strain, at 50.0 µM, hits give high values
In short: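 Percent growth inhibition was derived by comparing compound-exposed mutant yeast with vehicle-exposed cultures. The strain carries alterations in DNA damage repair.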

[4] = NCI Yeast Anticancer Drug Screen. Data for the cln2 rad14 strain (AID 165);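 also: 0% = growth equal to vehicle treated cultures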; details: S. cerevisiae cln2 rad14 strain, at 50.0 µM, hits give high values
In short: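 Readout is yeast growth inhibition versus vehicle-treated controls, using a strain with cln2 and rad14 alterations exposed to compound.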

[5] = NCI Yeast Anticancer Drug Screen. Data for the bub3 strain (AID 167); details: S. cerevisiae bub3 mutant strain, at 50.0 µM, hits give high values
In short: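 Compounds were applied to a genetically altered yeast strain carrying a cell-cycle control defect. Growth inhibition was scored against vehicle-treated controls.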

[6] = NCI Yeast Anticancer Drug Screen. Data for the mlh1 rad18 strain (AID 175); details: S. cerevisiae mlh1 rad18 strain growth inhibition; at 50.0 µM; hits give high values
In short: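 Genetically defined yeast (DNA repair-deficient) exposed to compounds; growth inhibition determined relative to vehicle.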

Measured: growth inhibition

CC(C)(C(=O)Cc1ccccc1)c1ccccc1
inactive: [1] -29.5% | [2] -21.4% | [3] -10.2% | [4] 31.1% | [5] 0.2% | [6] -11.3%

CCCCCCCC(C(=O)O)C(=O)O
inactive: [1] -2.1% | [2] 0.4% | [3] 10.3% | [4] 10.3% | [5] -2.5% | [6] 11.5%

COc1ccc(NC(=O)CC#N)cc1
inactive: [1] 7.9% | [2] 1.6% | [3] 15.8% | [4] 6.1% | [5] -3.25% | [6] 3.75%

N#Cc1nc(-c2cc([N+](=O)[O-])cc([N+](=O)[O-])c2)oc1N
inactive: [1] -14.6% | [2] -10.6% | [3] -4.7% | [4] 1.8% | [6] -8.6%

O=C1CSCCO1
inactive: [1] -7.3% | [2] -27.4% | [3] -3.6% | [4] -37% | [6] -7%

Cn1c(=O)c2c3ccccc3c(C(=O)c3ccccc3)n2c2ccccc21
inactive: [1] 38.4% | [2] 4.1% | [3] 27.4% | [4] 25.9% | [6] 34.4%

NC(=O)/C(=N/O)c1ccccc1
inactive: [1] -1.85% | [2] 13.2% | [3] 1.7% | [4] 1.25% | [6] -7.6%

COc1ccccc1C=NC12CC3CC(CC(C3)C1)C2
inactive: [1] -29.2% | [2] -12.6% | [3] 2.55% | [4] 1.9% | [6] -16.6%

C=CCCNC(=S)S
inactive: [1] -1.15% | [2] 11.7% | [3] 6.1% | [4] -2.9% | [6] -3.4%

NNC(=O)CC(=O)Nc1ccc(S(=O)(=O)c2ccc(NC(=O)CC(=O)NN)cc2)cc1
inactive: [1] 16.6% | [2] 12.7% | [3] 18.6% | [4] 30.1% | [6] -1%

Cc1c(O)c2ccc3ccccc3c2oc1=O
inactive: [1] 5.4% | [2] 5.75% | [3] -7.05% | [4] -37.4% | [6] -6.4%

CC1=C(c2cc(C(=O)Nc3nccs3)nc(NC#N)n2)Sc2ccccc2N1
inactive: [1] -9.2% | [2] 5.4% | [3] -8.65% | [4] 15.2% | [6] 10.3%

CCCCC1(N=[N+]=[N-])C(=O)c2cccc3c2N(CCC3)C1=O (stereo unspecified)
inactive: [1] 48.8% | [2] 30.9% | [3] 29.9% | [4] 3.1% | [6] 61.5%

CC(=O)Nc1c(C)ccc(C)c1C(=O)O
inactive: [1] 3.65% | [2] -0.7% | [3] 8.25% | [4] 1.15% | [6] 11.8%

COc1cc2c(C)cc(=O)oc2c(OCC(O)CN2CCCC2)c1OC (stereo unspecified)
inactive: [1] -0.75% | [2] 14% | [3] -5.75% | [4] 1.35% | [6] -5.25%

COc1ccc2c(c1O)-c1cccc3c1C(C2)N(CCOCCCl)CC3 (stereo unspecified)
inactive: [1] 28.4% | [2] -12.8% | [3] -19.9% | [4] 12.9% | [6] -8.85%

CC(=O)Oc1ccc(I)cc1C(=O)O
inactive: [1] 5.7% | [2] -29.4% | [3] 1.25% | [4] -12.7% | [6] -11.8%

COc1ccc(OC)c(C(C)=O)c1
inactive: [1] -59% | [2] -66% | [3] -94% | [4] 1.75% | [6] -29.4%

CCOC(CCl)(NC(C)=O)C(=O)OC (stereo unspecified)
inactive: [1] -0.5% | [2] -9.7% | [3] -9.55% | [4] -8.75% | [6] -8.1%

CCCNN(CCC)C(N)=O
inactive: [1] 0.6% | [2] 13.7% | [3] -5.75% | [4] 2.75% | [6] -7.25%

NS(=O)(=O)c1cc2c(cc1Cl)NC(Cc1ccccc1)NS2(=O)=O (stereo unspecified)
inactive: [1] -20.7% | [2] -4.55% | [3] -9.45% | [4] -7.2% | [6] 18.4%

O=C(O)c1cc(-c2ccccc2Cl)nc2ccccc12
inactive: [1] 10.7% | [2] -6.55% | [3] -8.3% | [4] -10.7% | [6] 0.45%

CC12CC3CC(C)(C1)CC(SCCN=C(N)CCl)(C3)C2
active: [1] 98.5% | [2] 99% | [3] 99.3% | [4] 96.3% | [6] 99.2%

Cc1ccccc1-n1c(=S)[nH]c2c(sc(=O)n2-c2ccccc2C)c1=O
inactive: [1] 3.95% | [2] -7.9% | [3] 0.8% | [4] 17.6% | [6] -11.4%

CCOC(=O)C(=CNC(=S)Nc1ccccc1)C(=O)OCC
inactive: [1] -24.9% | [2] -22.9% | [3] -23.8% | [4] -17.1% | [6] 2.2%

O=C1CSC(=S)N1.[Cu+2]
inactive: [1] -7.9% | [2] -9.5% | [3] 7.7% | [4] -7.65% | [5] -4.5% | [6] 4.3%

COC(=O)c1nn(-c2ccccc2)c2nc3ccccc3c-2c1C(=O)OC
inactive: [1] 39.8% | [2] 17% | [3] 31% | [4] 18.5% | [6] 36.5%

Clc1cccc2[nH]c(-c3ccncc3)nc12
inactive: [1] -18.1% | [2] -15.1% | [3] -15.4% | [4] -10.8% | [6] -5.75%

CC1=NN(C(=O)c2ccccc2O)C(=O)/C1=C/c1ccc(O)cc1
inactive: [1] 6.3% | [2] -16.1% | [3] -15.5% | [4] -5.65% | [6] -27.6%

C=CCN(CC=C)P(=O)(N(CC=C)CC=C)N(CC=C)CC=C
inactive: [1] 22.3% | [2] 8.9% | [3] 16.4% | [4] 0.15% | [6] 21.4%

CCCN1CN(C(C(=O)N[C@@H]2C(=O)N3C(C(=O)O)=C(C)CSC23)c2ccc(O)cc2)CSC1=S (stereo partly specified)
inactive: [1] 11.8% | [2] 7.15% | [3] 10.2% | [4] -25.8% | [6] 34.4%

O=CCC1CCCCC1
inactive: [1] -4.8% | [2] -2.2% | [3] -13.1% | [4] 16.9% | [6] 6.25%

Cc1ccc(C)n1-c1ccc(OCC(N)=O)cc1
inactive: [1] 16.3% | [2] 16.1% | [3] 12.7% | [4] -15.7% | [6] 13.9%

CC(C)COC1CN=NN1/C=C1\CCOC1=O (stereo unspecified)
inactive: [1] -4.2% | [2] 10.4% | [3] 14.3% | [4] -6.65% | [6] -3%

O=P1(O)Oc2ccc3ccccc3c2-c2c(ccc3ccccc23)O1
inactive: [1] -0.4% | [2] 30.3% | [3] -6.1% | [4] -16.9% | [6] 15.7%

C[N+](C)(C)CC(=O)c1ccc[nH]1
inactive: [1] 2.1% | [2] -11.2% | [3] 14.9% | [4] -0.8% | [6] 13.1%

COc1cccc(NC(=O)CSc2nnc(Cc3ccccc3)o2)c1
inactive: [1] -18.8% | [2] -11.9% | [3] -20.8% | [4] -8.2% | [5] -12.4% | [6] -36.5%

CCOC(=O)/C=C(/C)c1ccccc1
inactive: [1] 12.2% | [2] 18.2% | [3] 6.9% | [4] 0.7% | [5] -2.7% | [6] 3.1%

Cc1ccc(-c2cn3c(nc4ccccc43)c(-c3ccccc3)n2)cc1
inactive: [1] -25.6% | [2] -26.9% | [3] -41.6% | [4] -53.4% | [6] -45%

O=C1CSc2ccncc2N1
inactive: [1] 13.8% | [2] 2.9% | [3] 13.5% | [4] 11.4% | [6] 24.1%

CCOC(=O)c1cn(C)c2c1C(O)=C(C(=O)OC)CC(=O)N2
inactive: [1] 4.5% | [2] 1.1% | [3] -14.2% | [4] 7.2% | [6] -26.8%

COC1=CC(=O)/C(=C(O)/C=C/c2ccccc2)C(=O)C1(C)C
inactive: [1] 3.2% | [2] -1.65% | [3] 16.9% | [4] -2.5% | [6] 29.4%

O=C(CN1CCOCC1)Nc1cccc(Cl)c1
inactive: [1] 0.5% | [2] -20.1% | [3] -2.6% | [4] -14.8% | [6] -29.1%
